The nature of experiment [1]: qHTS of pediatric cancer cell lines to identify multiple opportunities for drug repurposing: Confirmatory screen for NB-EBc1 cells (AID 1347115).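 Further: cells exposed to compound for 48 h before the viability read; nearly all actives have a fitted effect of over 45% in size.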 In a few lines: (§1)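 Cells (500-1,000/well) rested 5 h, then received compounds for 48 h; metabolically active cells were measured by CellTiter-Glo luminescence. Final concentrations spanned up to 46 µM (MIPE, 11-point) or 0.59 nM-46 µM (NPC, 8-point) in primary screens, 11-point in follow-ups.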
Background: qHTS replaces the single test concentration by a dilution series.

Experiment [2] is described as follows: qHTS of pediatric cancer cell lines to identify multiple opportunities for drug repurposing: Confirmatory screen for SJ-GBM2 cells (AID 1347116). Further: nearly all actives have a fitted effect of over 60% in size. In short, it runs like this: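 Viability measured as metabolically active cells via CellTiter-Glo luminescence following 48 hours of compound exposure, 11-point dilutions in confirmatory testing. 500-1,000 cells/well plated 5 hours before dosing; controls were DMSO and 2.3 µM bortezomib.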

Experiment [3] in a line: qHTS of pediatric cancer cell lines to identify multiple opportunities for drug repurposing: Confirmatory screen for BT-37 cells (AID 1347117). Further: nearly all actives have a fitted effect of over 55% in size. In a few lines:
as §1

A short description of experiment [4]: qHTS of pediatric cancer cell lines to identify multiple opportunities for drug repurposing: Confirmatory screen for MG 63 (6-TG R) cells (AID 1347119). Further: nearly all actives have a fitted effect of over 55% in size. In a few lines: as §1
The nature of experiment [5]: qHTS of pediatric cancer cell lines to identify multiple opportunities for drug repurposing: Confirmatory screen for control Hh wild type fibroblast cells (AID 1347121). Further: nearly all actives have a fitted effect of over 70% in size. In a few lines:
as §1

A short description of experiment [6]: qHTS of pediatric cancer cell lines to identify multiple opportunities for drug repurposing: Confirmatory screen for U-2 OS cells (AID 1347122). Further: nearly all actives have a fitted effect of over 65% in size. In a few lines:
as §1

A short description of experiment [7]: qHTS of pediatric cancer cell lines to identify multiple opportunities for drug repurposing: Confirmatory screen for Rh18 cells (AID 1347125). Further: nearly all actives have a fitted effect of over 55% in size. In a few lines: as §1
The nature of experiment [8]: qHTS of pediatric cancer cell lines to identify multiple opportunities for drug repurposing: Confirmatory screen for Rh30 cells (AID 1347126). Further: nearly all actives have a fitted effect of over 55% in size. In short, it runs like this:
as §1

Experiment [9] is described as follows: qHTS of pediatric cancer cell lines to identify multiple opportunities for drug repurposing: Confirmatory screen for Saos-2 cells (AID 1347127). Further: nearly all actives have a fitted effect of over 60% in size. In short, it runs like this: as §1
Experiment [10] deals with Zika virus NS2B-NS3 protease. The experiment can be described thus: Primary screen GU AMC qHTS for Zika virus inhibitors (AID 1347154). Further: nearly all actives have a fitted effect of over 70% in size. In a few lines: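 Fluorogenic AMC-substrate cleavage by noncovalent NS2B-NS3 protease complex (25 nM, pH 8.0 Tris buffer with Tween 20) followed for 15 minutes at room temperature (~20% conversion). Percent inhibition from ex340/em450 signal change, fitted by 4-parameter Hill equation.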

A short description of experiment [11]: qHTS of pediatric cancer cell lines to identify multiple opportunities for drug repurposing: Confirmatory screen for TC32 cells (AID 1347118).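 Further: cells exposed to compound for 48 h before the read; nearly all actives have a fitted effect of over 65% in size.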 In short, it runs like this:
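Measured quantity: luminescence from CellTiter-Glo, reflecting metabolically active TC32 cells following 48 h of compound. Curves came straight from multi-point titrations, with 8 or 11 points in primary and 11 in confirmatory screening.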

Experiment [12] in a line: qHTS of pediatric cancer cell lines to identify multiple opportunities for drug repurposing: Confirmatory screen for OHS-50 cells (AID 1347128). In short, it runs like this: as §1
Experiment [13] can be described thus: qHTS of pediatric cancer cell lines to identify multiple opportunities for drug repurposing: Confirmatory screen for SK-N-SH cells (AID 1347129).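 Further: cells exposed to compound for 48 h before viability read; nearly all actives have a fitted effect of over 60% in size.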 In short, it runs like this: as §1
A short description of experiment [14]: qHTS of pediatric cancer cell lines to identify multiple opportunities for drug repurposing: Confirmatory screen for Rh41 cells (AID 1347123).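 Further: 48 h compound exposure; nearly all actives have a fitted effect of over 60% in size.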 In short, it runs like this: as §1
Experiment [15] is described as follows: qHTS of pediatric cancer cell lines to identify multiple opportunities for drug repurposing: Confirmatory screen for RD cells (AID 1347124).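 Further: cells exposed to compound for 48 h before viability readout; nearly all actives have a fitted effect of over 65% in size.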 In short, it runs like this:
as §1

Experiment [16] deals with Furin (Homo sapiens) (UniProt P09958). The experiment can be described thus: Furin counterscreen qHTS for Zika virus inhibitors (AID 1347149). Further: nearly all actives have a fitted effect of over 70% in size. In short, it runs like this: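 Fluorogenic cleavage of BOC-RVRR-AMC (2 microM final, Km ~15 µM) was monitored (ex 340, em 450 nm) at 37C after 15 min RT preincubation of 5 nM furin with compounds in HEPES pH 7.0 buffer with CaCl2 and Triton X-100. Percent inhibition was fitted to a 4-parameter Hill curve.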
Furin (Homo sapiens), sequence (P09958 whole entry, looked up): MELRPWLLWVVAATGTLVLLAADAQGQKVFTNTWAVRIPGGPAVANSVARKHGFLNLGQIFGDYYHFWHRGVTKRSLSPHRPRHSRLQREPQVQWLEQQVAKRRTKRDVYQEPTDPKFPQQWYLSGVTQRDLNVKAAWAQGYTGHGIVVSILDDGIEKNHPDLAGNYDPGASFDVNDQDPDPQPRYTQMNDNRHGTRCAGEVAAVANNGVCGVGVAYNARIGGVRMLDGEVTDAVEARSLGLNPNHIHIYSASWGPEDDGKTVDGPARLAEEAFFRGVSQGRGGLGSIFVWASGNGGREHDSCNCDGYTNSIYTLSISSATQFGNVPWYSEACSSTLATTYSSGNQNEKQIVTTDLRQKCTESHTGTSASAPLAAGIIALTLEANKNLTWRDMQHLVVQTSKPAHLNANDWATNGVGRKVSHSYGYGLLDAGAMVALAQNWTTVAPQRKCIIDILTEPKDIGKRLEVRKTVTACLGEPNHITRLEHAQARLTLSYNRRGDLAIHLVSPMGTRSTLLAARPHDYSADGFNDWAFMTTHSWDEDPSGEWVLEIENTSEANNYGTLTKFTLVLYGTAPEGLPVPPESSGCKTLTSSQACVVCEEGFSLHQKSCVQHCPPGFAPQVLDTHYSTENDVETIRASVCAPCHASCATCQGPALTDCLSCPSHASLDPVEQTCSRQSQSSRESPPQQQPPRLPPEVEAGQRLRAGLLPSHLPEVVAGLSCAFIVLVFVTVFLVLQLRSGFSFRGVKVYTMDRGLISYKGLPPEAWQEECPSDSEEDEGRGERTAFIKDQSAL

Experiment [17] deals with Zika virus NS2B-NS3 protease (linked construct). The experiment can be described thus: Confirmatory screen NINDS AMC qHTS for Zika virus inhibitors (AID 1347152). Further: nearly all actives have a fitted effect of over 70% in size. In short, it runs like this:
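Linked NS2B-NS3 protease, 1 nM, in 10 mM Tris-HCl pH 8.0, 0.01% Tween 20; compounds preincubated 15 min at room temperature. Nle-KRR-AMC 10 microM (Km 18.3 µM); 15-min fluorescence change (340/450 nm) fitted to 4-parameter Hill.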

The subject of experiment [18] is Zika virus NS2B-NS3 protease (unlinked complex). The experiment can be described thus: Confirmatory screen GU AMC qHTS for Zika virus inhibitors (AID 1347153). Further: nearly all actives have a fitted effect of over 70% in size. In a few lines: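 Unlinked enzyme 25 nM, Tris pH 8.0/0.01% Tween 20; cpd 15 min RT, dark; + AMC substrate 10 µM (Km 18.3 µM); 340/450 nm read at t0 and 15 min; % inhibition → 4-param fit.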

Records with an inconclusive call do not appear. Calls of active or inactive are those of the source. The call rests on the fitted dose curve; in most records, active means well fitted curve in the direction sought with a large enough effect; inconclusive means small, poorly fitted or top-dose-only effect, or another doubt; inactive means no such curve, though single readings can be large; an effect the other way counts as inactive or inconclusive.

The results in this text go back to PubChem BioAssay (NCATS).
Potency means the concentration at half of the fitted maximal effect.

Regarding `Cc1cnc(-c2cnc(NCCNc3ccc(C#N)cn3)nc2-c2ccc(Cl)cc2Cl)[nH]1`, the Potency in experiment [1] is 14700 nM (active); in experiment [4], 737 nM (active). Also, the Potency result in [2], in experiment [3], in experiment [5], in experiment [6], in experiment [7] and in experiment [8] was “inactive” each time. Besides, the Potency result in [9] and in [10] was “inactive” in each case.
`COc1c(OCCCN2CCOCC2)ccc2c3n(c(=NC(=O)c4cnc(N)nc4)nc12)CCN3`: the Potency is 2570 nM (active) in experiment [1]; 2040 nM (active) in [2]; 6440 nM (active) in experiment [3]; 1020 nM (active) in experiment [11]; 229 nM (active) in [4]; 644 nM (active) in experiment [7]. Moreover, the Potency is 456 nM (active) in experiment [8], 644 nM (active) in experiment [9], 2290 nM (active) in experiment [12] and 2040 nM (active) in experiment [13]. The Potency result in experiment [6] and in experiment [10] was “inactive” in each case.
For `NCC(=O)Nc1ccc(-n2nc(C(F)(F)F)cc2-c2ccc3c(ccc4ccccc43)c2)cc1`, the Potency in experiment [1] is 7370 nM (active); in experiment [2], 3290 nM (active); in experiment [3], 2930 nM (active); in experiment [11], 1470 nM (active); in experiment [6], 26.1 nM (active); in [14], 7370 nM (active). The Potency was 5220 nM (active) in [15], 2610 nM (active) in experiment [7] and 3290 nM (active) in [9]. In addition, the Potency result in experiment [10] is “inactive”.
With `COCCn1c2c([n+](Cc3cnccn3)c1C)C(=O)c1ccccc1C2=O`, the Potency was 1040 nM (active) in experiment [1]; 65.7 nM (active) in [2]; 82.7 nM (active) in experiment [3]; 18.5 nM (active) in experiment [11]; 73.7 nM (active) in [4]; 261 nM (active) in experiment [5]. Besides, the Potency in [6] was 14.7 nM (active); in experiment [14] it was 18.5 nM (active); in experiment [15], 26.1 nM (active); in experiment [7], 14.7 nM (active); in [9], 7.4 nM (active); in [12], 5.2 nM (active). Moreover, the Potency in experiment [13] was 235 nM (active). The Potency entry in experiment [8] and in [10] was “inactive” in each case.
For `OCCCNc1cc(-c2ccnc(Nc3cccc(Cl)c3)n2)ccn1`, the Potency result in experiment [1], in experiment [5] and in [10] was “inactive” throughout. Also, the Potency was 369 nM (active) in experiment [2]; 261 nM (active) in experiment [3]; 165 nM (active) in [11]; 52.2 nM (active) in experiment [14]; 414 nM (active) in experiment [8]; 261 nM (active) in [9]. Further, the Potency in [12] was 329 nM (active); in experiment [13], 148 nM (active).
With `COc1ccc(-n2nc(C(N)=O)c3c2C(=O)N(c2ccc(N4CCCCC4=O)cc2)CC3)cc1`, the Potency result in experiment [1], in experiment [3], in experiment [4], in experiment [5], in [7] and in experiment [9] was “inactive” each time. Besides, the Potency entry in experiment [12], in [13] and in experiment [10] was “inactive” throughout. In addition, the Potency was 2330 nM (active) in experiment [2], 233 nM (active) in experiment [14], 1310 nM (active) in experiment [15] and 147 nM (active) in [8].
For the compound `C[C@@]12O[C@@H](C[C@]1(O)CO)n1c3ccccc3c3c4c(c5c6ccccc6n2c5c31)CNC4=O`, the Potency in [1] is 5850 nM (active); in [2], 18500 nM (active); in experiment [3], 2930 nM (active); in experiment [11], 657 nM (active); in experiment [4], 1470 nM (active); in [5] it was 18500 nM (active). The Potency in experiment [6] was 737 nM (active); in [14], 8270 nM (active); in experiment [7], 3690 nM (active); in experiment [8], 2330 nM (active); in [9] it was 1310 nM (active); in experiment [12] it was 4650 nM (active). In addition, the Potency in experiment [13] was 5260 nM (active); in experiment [16], 7620 nM (active); in experiment [17] it was 24100 nM (active); in experiment [18], 24100 nM (active); in experiment [10] it was 21500 nM (active).
For the compound `CNC(=O)c1c(F)cccc1Nc1nc(Nc2cc3c(cc2OC)CCN3C(=O)CN(C)C)nc2[nH]ccc12`, the Potency is 5850 nM (active) in [1]; 928 nM (active) in experiment [2]; 26100 nM (active) in experiment [3]; 522 nM (active) in experiment [11]; 3690 nM (active) in experiment [4]; 928 nM (active) in experiment [6]. The Potency is 414 nM (active) in experiment [14]; 14700 nM (active) in [7]; 585 nM (active) in experiment [8]; 3690 nM (active) in [9]; 16500 nM (active) in experiment [12]; 5900 nM (active) in experiment [13]. In addition, the Potency entry in experiment [10] is “inactive”.
`CC(C)[C@H](C(=O)Nc1ccc(C(=O)NO)cc1)c1ccccc1`: the Potency is 928 nM (active) in experiment [1]; 1470 nM (active) in [2]; 1040 nM (active) in experiment [3]; 737 nM (active) in [11]; 657 nM (active) in [4]; 657 nM (active) in experiment [6]. Besides, the Potency is 1170 nM (active) in experiment [14]; 827 nM (active) in experiment [7]; 2330 nM (active) in experiment [8]; 1850 nM (active) in [9]; 2330 nM (active) in experiment [12]. In [13], the Potency result was “inactive”.
As for `CCN1CCN(Cc2ccc(-c3cc4c(N[C@H](C)c5ccccc5)ncnc4[nH]3)cc2)CC1`, the Potency in experiment [1] was 38000 nM (active); in [2] it was 30200 nM (active); in experiment [3], 2690 nM (active); in experiment [11], 759 nM (active); in [4] it was 13500 nM (active); in [5], 42700 nM (active). In addition, the Potency in experiment [6] was 12000 nM (active); in experiment [14], 1510 nM (active); in experiment [15], 21400 nM (active); in experiment [7] it was 33900 nM (active); in [8], 15100 nM (active); in [9], 4270 nM (active). The Potency in experiment [12] is 4790 nM (active); in [13], 10800 nM (active); in experiment [16] it was 27800 nM (active); in experiment [17] it was 44100 nM (active); in experiment [18], 49400 nM (active); in [10] it was 17100 nM (active).
As for `C=CC(=O)Nc1cc2c(Nc3ccc(F)c(Cl)c3)ncnc2cc1C#CC(C)(C)N1CCN(C)CC1`, the Potency in experiment [1] was 15100 nM (active); in experiment [2], 6030 nM (active); in experiment [3] it was 3020 nM (active); in [11], 3020 nM (active); in experiment [4], 4270 nM (active); in experiment [5] it was 19100 nM (active). Moreover, the Potency in experiment [6] is 4790 nM (active); in experiment [14] it was 2690 nM (active); in experiment [7], 6030 nM (active); in experiment [8], 3800 nM (active); in experiment [9], 4270 nM (active); in experiment [12], 6030 nM (active). For the same compound, the Potency in experiment [13] is 4290 nM (active).
`CN1CCN(Cc2ccc(NC(=O)Nc3ccc(Oc4cc(NC(=O)C5CC5)ncn4)cc3)cc2C(F)(F)F)CC1`: the Potency in experiment [1] was 23300 nM (active); in experiment [2] it was 1650 nM (active); in [3], 369 nM (active); in experiment [4], 2610 nM (active); in experiment [6], 737 nM (active); in experiment [14], 233 nM (active). For the same compound, the Potency in [15] is 414 nM (active); in experiment [7], 369 nM (active); in [8], 2330 nM (active); in experiment [9], 369 nM (active); in [12] it was 585 nM (active); in experiment [13], 743 nM (active). Also, in experiment [10], the Potency entry is “inactive”.
